{"source": "PubChem BioAssay (EPA / NIEHS)", "note": "Results filed as inconclusive are left out. The source made the active and inactive calls. Rule for the calls: active = hit-call score of the fitted dose curve at least 0.9, where 1 is the maximum; inconclusive = response in the unintended direction; inactive = score below 0.9.", "data": [{"read-out": "organic anion transporter (SLCO1B1), SLCO1B1 (gene 10599)", "experiment": "CLD_SLCO1B1_6hr: CellzDirect (CLD) Gene Expression Assay for organic anion transporter (SLCO1B1) at 6 hours (AID 2283668);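 note: active means mRNA induction above DMSO baseline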", "experimental": "CLD_6hr is a cell-based, multiplexed-readout assay that uses hepatocyte, a human liver primary cell, with measurements taken at 6 hours after chemical dosing in a 96-well plate.CLD_SLCO1B1_6hr is one of 16 assay component(s) measured or calculated from the CLD_6hr assay. It is designed to make measurements of mRNA induction, a form of inducible reporter, as detected with chemiluminescence signals by Quantitative Nuclease Protection Assay (qNPA) technology.Data from the assay component CLD_SLCO1B1_6hr was analyzed at the endpoint, CLD_SLCO1B1_6hr, in the positive analysis fitting direction relative to DMSO as the negative control and baseline of activity. Using a type of inducible reporter, gain-of-signal activity can be used to understand changes in the reporter gene as they relate to the gene SLCO1B1. Furthermore, this assay endpoint can be referred to as a primary readout. To generalize the intended target to other relatable targets, this assay endpoint is annotated to the transporter intended target family, where subfamily is organic anion transporter.\nHuman hepatocyte cultures were treated daily for two consecutive days with fresh dosing solutions containing appropriate concentrations of the 320 ToxCast chemicals (chemical identities were blinded to CellzDirect and other ToxCast collaborators), vehicle control (0.2% DMSO), and positive control inducers as summarized in Table 1. Due to the large number of treatment groups and chemicals examined, the ToxCast chemicals were divided into two groups (spanning two independent cultures of hepatocytes from separate donor preparations (Hu778: ToxCast plates 1 and 2; Hu776: ToxCast plates 3 and 4). Each preparation of human hepatocyte cultures was treated with respective vehicle control, medium only control, set of six positive controls/reference chemicals for the five hepatic receptor pathways, and a subset of eight of the ToxCast chemicals (indoxacarb, pyrithiobac-sodium, norflurazon, cyhalofop-butyl, methomyl, thiram, acetochlor, and propiconazole). These replicate data, coupled with internal replicates designed within the blinded ToxCast chemical library, provided additional data to evaluate interindividual differences between hepatocyte preparations and their potential impact on chemical profiles.Cell morphology and integrity were evaluated using phase-contrast microscopy as an indicator of hepatocyte cell health (Tyson & Green, 1987). Cultures for each treatment group (i.e., media, vehicle [0.2% DMSO], positive control inducers [multiple concentrations], and the ToxCast chemicals [multiple concentrations]) were observed and cell morphology was assessed relative to vehicle control cultures at each harvest time point (0, 6, 24, or 48 h). […] Images were evaluated at the conclusion of the study to assess changes in cell integrity and account for the effects of chemical exposure on uncharacteristic changes in concentration-dependent gene expression profiles. The results from these determinations of apparent cytotoxicity were annotated (yes/no) alongside the corresponding qNPA data for reference.At the conclusion of each treatment period, hepatocyte cultures (96-well) were washed with 1 volume of HBSS, lysed by addition of 25 ul ArrayPlate lysis buffer (HTG, Tucson, AZ), and 70 ul/well of Denaturation Oil, denatured by incubation at 95C for 10 min, and frozen at approximately -70C until analysis by nuclease protection assay (qNPA) (Roberts et al., 2007). For qNPA analysis, cell lysates were thawed at 50C for approximately 30 min, qNPA probes were added, and samples were incubated at 95C for 10 min to begin the detection process by denaturing the target RNA, dissociating the duplexes and secondary structure hybridization. At the conclusion of the hybridization period, S1 nuclease reagent was added to each sample to digest all nonprotected nucleotides at 50C for 60-90 min. […]", "values": [{"smiles": "O=S1OCC2C(CO1)C1(Cl)C(Cl)=C(Cl)C2(Cl)C1(Cl)Cl", "note": "(stereo not given)", "outcome": "inactive"}, {"smiles": "CCS(=O)(=O)c1cccnc1S(=O)(=O)NC(=O)Nc1nc(OC)cc(OC)n1", "outcome": "inactive"}, {"smiles": "O=[N+]([O-])/N=C1\\NCCN1Cc1ccc(Cl)nc1", "outcome": "inactive"}, {"smiles": "CNC(=O)Oc1ccccc1OC(C)C", "outcome": "inactive"}, {"smiles": "CN1CSC(=S)N(C)C1", "outcome": "inactive"}, {"smiles": "O=C(O)CCCOc1ccc(Cl)cc1Cl", "outcome": "inactive"}, {"smiles": "CCC(C)(NC(=O)c1cc(Cl)c(C)c(Cl)c1)C(=O)CCl", "note": "(stereo not given)", "outcome": "inactive"}, {"smiles": "O=C(O)C(F)(F)C(F)(F)C(F)(F)C(F)(F)C(F)(F)C(F)(F)C(F)(F)F", "outcome": "inactive"}, {"smiles": "COC(=O)c1ccccc1S(=O)(=O)NC(=O)Nc1nc(C)nc(OC)n1", "outcome": "inactive"}, {"smiles": "O=C(Nc1ccccc1)Nc1cnns1", "outcome": "inactive"}, {"smiles": "O=[N+]([O-])c1c(Cl)c(Cl)c(Cl)c(Cl)c1Cl", "outcome": "inactive"}, {"smiles": "COC(=O)c1ccccc1S(=O)(=O)NC(=O)N(C)c1nc(C)nc(OC)n1", "outcome": "inactive"}, {"smiles": "CNC(=O)/C=C(\\C)OP(=O)(OC)OC", "outcome": "inactive"}, {"smiles": "N#CN", "outcome": "inactive"}, {"smiles": "CC(C)OC(=O)Nc1cccc(Cl)c1", "outcome": "inactive"}, {"smiles": "CCOCN(C(=O)CCl)c1c(C)cccc1CC", "outcome": "inactive"}, {"smiles": "CC[C@H](C)[C@H]1O[C@]2(C=C[C@@H]1C)C[C@@H]1C[C@@H](C/C=C(\\C)[C@@H](O[C@H]3C[C@H](OC)[C@@H](O[C@H]4C[C@H](OC)[C@@H](O)[C@H](C)O4)[C@H](C)O3)[C@@H](C)/C=C/C=C3\\CO[C@@H]4[C@H](O)C(C)=C[C@@H](C(=O)O1)[C@]34O)O2", "note": "(tested in a mixture with another compound)", "outcome": "inactive"}, {"smiles": "COc1cc(OC)nc(NC(=O)NS(=O)(=O)c2cc(NC=O)ccc2C(=O)N(C)C)n1", "outcome": "inactive"}, {"smiles": "C#CCN1C(=O)COc2cc(F)c(N3C(=O)C4=C(CCCC4)C3=O)cc21", "outcome": "inactive"}, {"smiles": "CC1(c2ccc(Oc3ccccc3)cc2)OC(=O)N(Nc2ccccc2)C1=O", "note": "(stereo not given)", "outcome": "inactive"}, {"smiles": "CC(C)N(C(=O)COc1nnc(C(F)(F)F)s1)c1ccc(F)cc1", "outcome": "inactive"}, {"smiles": "Oc1cc(Cl)ccc1Oc1ccc(Cl)cc1Cl", "outcome": "inactive"}, {"smiles": "COP(=S)(OC)Oc1ccc([N+](=O)[O-])cc1", "outcome": "inactive"}, {"smiles": "O=C1c2ccccc2C(=O)N1SC(Cl)(Cl)Cl", "outcome": "inactive"}, {"smiles": "CCc1ccc(C(=O)NN(C(=O)c2cc(C)cc(C)c2)C(C)(C)C)cc1", "outcome": "inactive"}, {"smiles": "CCN(CC)C(=O)SCc1ccc(Cl)cc1", "outcome": "inactive"}, {"smiles": "CCOc1nc(NC)nc(NC(=O)NS(=O)(=O)c2ccccc2C(=O)OC)n1", "outcome": "inactive"}, {"smiles": "[2H]C1([2H])[n+]2ccccc2-c2cccc[n+]2C1([2H])[2H]", "outcome": "inactive"}, {"smiles": "CNC(=O)CSP(=S)(OC)OC", "outcome": "inactive"}, {"smiles": "COc1nn(CSP(=S)(OC)OC)c(=O)s1", "outcome": "inactive"}]}]}
